SMILES strings stand for the structures. Where “and” joins values, the source holds several entries; their conditions need not be identical. Equal values may be shown once. Inconclusive results are not listed. Calls of active or inactive are those of the source. Calls come from the whole dose curve; as a rule, active = well fitted curve in either direction with a large enough effect (not every such curve was filed as active); inconclusive = small, poorly fitted or top-dose-only effect, or another doubt; inactive = flat fitted curve, though single readings scatter.
% is set by controls: 0 for no effect and ±100 for the full control effect.

One assay in a line: NFAT Signaling Pathway (AID 444). The settings on record: Jurkat NFAT-bla M1, carbachol, beta-lactamase ratio, 5 h; at 17.2 µM (top of the series). The text has this:
NCGC Assay Overview: The nuclear factor of activated T cells (NFAT) family of transcription factors has been found primarily in most immune system cells and some other non-immune cells. NFAT plays the immunomodulatory role, primarily in T-cell activation and differentiation. NFAT target genes are also involved in the regulation of apoptosis and differentiation in non-immune cell types. The NFAT sequence was engineered to the upstream of the ?-lactamase reporter gene and transfected into Jurkat cells with co-transfection of muscarinic receptor1 [provided by Invitrogen Corp]. When an extracellular stimulus, such as carbachol, binds to the GPCR M1 receptor, it stimulates a signaling cascade that activates NFAT response element and ?-lactamase expression by phosphorylating the NFAT binding protein. This cell based ?-lactamase reporter gene assay can accurately monitor any changes occurring along the NFAT pathway, and can be used for screening small molecule inhibitor or activator upon activation by carbachol EC50 concentration. A small molecular library were screened in a titration series resulting in AC50s (can be either IC50s or EC50s).
NCGC Assay Protocol Summary: The cells were prepared in RPMI 1640 medium containing 0.1% dialyzed FBS and 25 mM HEPES at 1.6 x 10^6cell/ml. The assay was performed in 1536-well plate format as follows: 5 ul of cell preparation 23 nl of compounds 1ul of carbachol (final concentration 1 uM) Briefly centrifuge the plates and incubate at 37 °C for 5 hours 1 ul of CCF4 dye mixture Incubate the plates at RT for 1 hour Read the plate in EnVision plate reader (Ex= 405nm, and Em1=460nm and Em2=530nm). The %Activity was determined from the ratio of 460nm/530nm. Data normalization and AC50 calculations were accomplished using GeneData software.
In the case of `N[C@@H](Cc1ccc(O)c(O)c1)C(=O)O`, the activity change, negative = inhibition is 1.41% (inactive).

The assay is the same for the next values; noted with them: Jurkat NFAT-bla M1, carbachol, beta-lactamase ratio, 5 h; at 17.2 µM (top of the series) unless noted.
Take `Cc1noc(NS(=O)(=O)c2ccc(N)cc2)c1C`: the activity change, negative = inhibition is -7.16% (inactive) and 11.7% (inactive).

On to `CCCOc1ccc(C(=O)OCCN(CC)CC)cc1N`, for which the activity change, negative = inhibition is -19.1% (inactive). For `COc1ccc2c(c1)c(CC(=O)OCC(=O)O)c(C)n2C(=O)c1ccc(Cl)cc1`, the activity change, negative = inhibition was 2.54% (inactive) and 1.97% (inactive). The same measure, in the same setting: with `Cn1c(=O)c2c(ncn2CC(O)CO)n(C)c1=O` (configuration not stated) the figure was 10.5% (inactive); with `COc1ncnc(NS(=O)(=O)c2ccc(N)cc2)c1OC`, -25.1% (inactive). The same measure, in the same setting: with `O=C(O)c1cccnc1` the figure was -4.12% (inactive); with `Cc1ncc([N+](=O)[O-])n1CCO`, -4.16% (inactive) and -8.01% (inactive). As for `CC(=O)[C@H]1CC[C@H]2[C@@H]3CCC4=CC(=O)CC[C@]4(C)[C@H]3CC[C@]12C`, the activity change, negative = inhibition was -29.5% (inactive). For the compound `CCN(CC)CC#CCOC(=O)C(O)(c1ccccc1)C1CCCCC1` (configuration not stated), the activity change, negative = inhibition was -93% (active). In the case of `CCc1cc(C(N)=S)ccn1`, the activity change, negative = inhibition is 5.86% (inactive). Same read-out and setting: with `COc1cc(NS(=O)(=O)c2ccc(N)cc2)nc(OC)n1` the figure was -19.2% (inactive); with `NC(=O)c1cccc(N)c1`, 1.89% [at 38 µM] (inactive); with `COc1ccccc1OCC(O)COC(N)=O` (configuration not stated), -29.9% (inactive). For the compound `COc1cnc(NS(=O)(=O)c2ccc(N)cc2)nc1`, the activity change, negative = inhibition was -4.83% (inactive). Still for that read-out and setting: the value for `COC(=O)Nc1nc2ccc(Sc3ccccc3)cc2[nH]1` was -6.14% (inactive). As for `COc1cc2ncnc(Nc3cccc(Cl)c3)c2cc1OC`, the activity change, negative = inhibition is 3.52% [at 38 µM] (inactive).

In the case of `CC1=CC(=O)c2ccccc2C1=O`, the activity change, negative = inhibition was -115% (active). For `Cc1nnc(NS(=O)(=O)c2ccc(N)cc2)s1`, the activity change, negative = inhibition is 16.1% (inactive) and -9.52% (inactive).

Turning to `CCn1cc(C(=O)O)c(=O)c2cc(F)c(N3CCNCC3)nc21`, the activity change, negative = inhibition is -11.9% (inactive) and 9.94% (inactive).

`CCn1cc(C(=O)O)c(=O)c2cc(F)c(N3CCNCC3)cc21`: the activity change, negative = inhibition was 1.51% (inactive) and 17.3% (inactive). The same measure, in the same setting: the value for `O=S(=O)(c1cccc2cnccc12)N1CCCNCC1` was -20.4% (inactive). For `CCC(=O)O[C@]1(C(=O)CCl)[C@@H](C)C[C@H]2[C@@H]3CCC4=CC(=O)C=C[C@]4(C)[C@@]3(F)[C@@H](O)C[C@@]21C`, the activity change, negative = inhibition was -24.5% (inactive). On the same count and under the same terms, the value for `NC(N)=NC(N)=NCCc1ccccc1` was -2.75% (inactive) and 12.2% (inactive). As for `CC1=NN(c2ccccc2)C(=O)C1`, the activity change, negative = inhibition was 9.94% (inactive). Take `CCCCOc1ccc(CC(=O)NO)cc1`: the activity change, negative = inhibition is -5.9% (inactive) and 15% (inactive). The same measure, in the same setting: the value for `Nc1[nH]c(=O)ncc1F` was 0.663% (inactive); that for `NNC(=O)c1ccncc1` was -9.4% (inactive) and 6.65% (inactive); that for `Cc1cc(NS(=O)(=O)c2ccc(N)cc2)no1` was 1.34% (inactive) and -21.2% (inactive). The same measure, in the same setting: with `CNNCc1ccc(C(=O)NC(C)C)cc1` the figure was -25.9% (inactive). In the case of `CC(C)(Sc1cc(C(C)(C)C)c(O)c(C(C)(C)C)c1)Sc1cc(C(C)(C)C)c(O)c(C(C)(C)C)c1`, the activity change, negative = inhibition is 10.7% (inactive). Regarding `OCc1ccc(-c2nn(Cc3ccccc3)c3ccccc23)o1`, the activity change, negative = inhibition is 4.66% [at 38 µM] (inactive).

As to `O=C(O)c1cn(C2CC2)c2cc(N3CCNCC3)c(F)cc2c1=O`, the activity change, negative = inhibition is 6.31% (inactive). Still for that read-out and setting: the value for `Nc1ccc(S(=O)(=O)Nc2ccccn2)cc1` was -3.78% (inactive) and -28.1% (inactive). In the case of `N[C@@H](C(=O)N[C@@H]1C(=O)N2C(C(=O)O)=C(Cl)CS[C@H]12)c1ccccc1`, the activity change, negative = inhibition was 7.31% (inactive).

On to `Cc1cccc(Nc2ccncc2S(=O)(=O)NC(=O)NC(C)C)c1`, for which the activity change, negative = inhibition was -2.46% (inactive).

The assay is the same for the next values; noted with them: Jurkat NFAT-bla M1, carbachol, beta-lactamase ratio, 5 h; at 38 µM (top of the series).
For the compound `N[C@@H](Cc1ccc(O)c(O)c1)C(=O)O`, the activity change, negative = inhibition was 18.2% (inactive).

The values are drawn from PubChem BioAssay (NCATS).
